# Tau fluor cs = Counterscreen qHTS for Inhibitors of Tau Fibril Formation, Fluorescence Polarization. actives 0.93% (n = 280,000). Potency, µM (highest dose often 57.7 µM). tau K18 P301L Alexa594 fluorescence, heparin fibrillization; also: nearly all actives have a fitted effect of over 55% in size
#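 Human tau K18 P301L (15 uM unlabeled, 0.24 uM Alexa 594-labeled) in 100 mM sodium acetate pH 7 with 20 uM heparin, 6 hr at 37 C. ThT 30 uM added, 1 hr ambient; Alexa 594 FP and total fluorescence read at 555/632 nm.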
# Tau FP inhib = qHTS for Inhibitors of Tau Fibril Formation, Fluorescence Polarization; Microtubule-associated protein tau (Homo sapiens), P10636; K18 P301L tau heparin fibrillization, Alexa594 FP, 6 h; Potency, µM (series often up to 57.7 µM), hits mostly inhibitors; actives 0.39% (n = 280,000); also: nearly all actives have a fitted effect of over 55% in size
# Target sequence (P10636 561-689 P618L limits assumed): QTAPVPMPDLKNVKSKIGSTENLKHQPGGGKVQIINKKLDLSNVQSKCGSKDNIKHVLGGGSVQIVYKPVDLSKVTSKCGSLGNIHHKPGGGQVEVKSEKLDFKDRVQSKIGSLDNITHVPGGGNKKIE
#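 Steps: dispense K18 P301L tau (15 uM plus 0.24 uM Alexa 594 tracer, final) in pH 7 sodium acetate; add compound; add heparin (20 uM final); incubate 6 hr, 37 C; add ThT (30 uM final); after 1 hr ambient, read FP.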
# Sfp PPTase inh = qHTS Assay for Inhibitors of Bacillus subtilis Sfp phosphopantetheinyl transferase (PPTase). 4'-phosphopantetheinyl transferase ffp (Bacillus subtilis), Q9F4F7. Biochemical Sfp PPTase activity, qHTS. Potency, µM, usual class: inhibitors. actives 3.5% (n = 310,000);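 also: the enzyme is Sfp with the accession as filed and its product quenches rhodamine fluorescence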
#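 After 15 min at room temperature with compound, 15 nM Sfp received 5 uM rhodamine-CoA plus 12.5 uM BHQ-2-ybbR (50 mM Hepes pH 7.6, 10 mM MgCl2). Rate came from the fluorescence difference over 30 min, ex 525/em 598 nm.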
# G9a block = qHTS Assay for Inhibitors of Histone Lysine Methyltransferase G9a | Histone-lysine N-methyltransferase EHMT2 (Homo sapiens), Q96KQ7 | G9a H3K9 monomethylation, AlphaScreen, 2 h | Potency, µM (doses to about 102 µM), usual class: inhibitors | actives 8.8% (n = 350,000); also: nearly all actives have a fitted effect of over 75% in size
# Target sequence (Q96KQ7 913-1193 limits assumed): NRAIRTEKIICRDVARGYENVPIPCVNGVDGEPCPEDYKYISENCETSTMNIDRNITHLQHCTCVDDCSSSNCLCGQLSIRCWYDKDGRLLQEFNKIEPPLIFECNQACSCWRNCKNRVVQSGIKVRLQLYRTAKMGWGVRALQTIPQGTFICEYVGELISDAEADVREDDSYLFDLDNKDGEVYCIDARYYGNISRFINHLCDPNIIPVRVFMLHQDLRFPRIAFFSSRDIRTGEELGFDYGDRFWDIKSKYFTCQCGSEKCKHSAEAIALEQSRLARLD
#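 AlphaScreen read-out: biotin-H3K9 peptide (500 nM) methylation by 20 nM enzyme with 20 uM SAM, 2 h at room temperature after 15 min compound preincubation; anti-monomethyl H3K9 antibody plus donor/acceptor beads, 10 min dark.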
# FBPA coupling cs = qHTS Assay for Inhibitors of Fructose-1,6-bisphosphate Aldolase from Giardia Lamblia: Coupling assay counterscreen; coupling enzyme system counterscreen, AmpLite Red fluorescence; actives 0.67% (n = 290,000); activity change, negative = inhibition, % at 58.2 µM, hits read low; in the data active = activity change below about -30%
#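 Final compound at 57.5 uM, incubated 10 min at RT with coupling enzyme reagent (glyceraldehyde-3-phosphate), then 20 min with substrate and AmpLite Red detection. Fluorescence read at 525/598 nm; tests interference with the coupling assay, not aldolase inhibition.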
# Tau ThT inhib = qHTS for Inhibitors of Tau Fibril Formation, Thioflavin T Binding. Microtubule-associated protein tau (Homo sapiens), P10636. recombinant tau K18 P301L (four-repeat tau fragment), heparin-induced fibrillization, ThT fluorescence. Potency, µM (series often up to 57.4 µM), hits mostly inhibitors. actives 2.1% (n = 270,000). AID 1460, 2008; also: nearly all actives have a fitted effect of over 55% in size
#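 Recombinant human tau K18 fragment […] carrying P301L, 15 uM unlabeled plus 0.24 uM Alexa 594-labeled, was fibrillized with 20 uM heparin in 100 mM sodium acetate pH 7 for 6 hr at 37 C; 30 uM ThT fluorescence read after 1 hr.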
# Hits are given with their value; n = inactive; u = inconclusive; x = no result given; ! = not confirmed by another sample; [ ] = dose if it differs, or a comment. Hits are enriched below; roughly 11% of the tested compounds scored in any of these assays. Unless noted, calls follow the shape of the dose curve; as a rule, active = well fitted curve in the direction sought with a large enough effect; inconclusive = small, poorly fitted or top-dose-only effect, or another doubt; inactive = no such curve, though single readings can be large; an effect the other way counts as inactive or inconclusive.
SMILES,Tau fluor cs,Tau FP inhib,Sfp PPTase inh,G9a block,FBPA coupling cs,Tau ThT inhib
Nc1nnc(SCC(=O)NNC(=O)c2ccc(Cl)cc2)s1,x,x,x,8.9µM,x,x
COC(=O)CCC(=O)OC1(C)C(=O)C=C2C=C(C3CC3)N(Cc3ccc(OC)cc3)C=C2C1=O (centres undefined),n[11.6 µM],n[11.6 µM],n,n,-45!,u
Oc1ccc(N=Nc2c(O)ccc3ccccc23)cc1,11µM[quencher],u,u,8.9µM,n,2.5µM
Cc1ccc2c(CN3CCC(C)CC3)cc(=O)oc2c1,n,n,n,45µM,n,n
Cc1ccc(NC(=O)CSc2n[nH]c(C)c2[N+](=O)[O-])cc1,n,n,n,n,n,n
COc1ccc(CC(=O)N/N=C(\C)c2cccs2)cc1,x,x,n,x,n,x
CSc1ncc2c(n1)-c1ccccc1N(Cc1ccc(Cl)cc1)S2(=O)=O,n,n,x,n,x,n
COc1cc(OC)c2c(=O)cc(-c3ccccc3)oc2c1,n,n,n,n,n,n
Cc1ccccc1CNC(=O)C1=Cc2ccccc2OC1,n,n,x,n,x,n
C=CCn1c(-c2cccc(OC)c2)n[nH]c1=S,n,n,n,7.08µM,n,n
COc1ccccc1CNC(=O)CCS(=O)(=O)c1cccs1,n,n,n,45µM,n,n
Cc1ccccc1C(=O)Nc1cccc(C(=O)OCc2cc(=O)n3c4c(sc3n2)CCCC4)c1,n,n,x,n[12.7 µM],x,u
COc1ccc(C(=O)c2sc3nc(-c4ccccc4)ccc3c2N)cc1,10µM[quencher],n,n,u,n,u
O=C(Nc1cccnc1Cl)c1cc2c(s1)-c1ccccc1OC2,x,x,n,n,n,x
Cc1ccc(C)c(CSC2=NC(C)(C)Nc3ccccc32)c1,11µM[quencher],n,x,n,x,u
CCOc1ccc(CCNC(=O)c2ccc(F)c(S(=O)(=O)N3CCOCC3)c2)cc1OCC,x,x,n,n,n,x
O=C(NC1CC1)C1CC(=O)N(c2ccc(F)cc2)C1 (centres undefined),x,x,n,n,n,x
CCOC(=O)c1c(C)n(C)c2ccc(OCC(O)CN3CCN(C)CC3)cc12 (centres undefined),n,n,n,u,n,n
Cc1cc(C=O)c(C)n1-c1ccc(N2CCCCC2)c([N+](=O)[O-])c1,n,n,n,12.6µM,n,u
N#Cc1c(-c2cccs2)cc(-c2cccs2)[nH]c1=O,n,n,n,n,n,x
Cc1ccc(S(=O)(=O)Nc2c(Cl)c(Cl)c(O)c3ccccc23)cc1,x,x,44.7µM,1.26µM,n,x
Cc1nn(Cc2ccccc2)c(Cl)c1C(=O)OCC#N,n,n,n,n,n,n
S=C1NCCNC(=S)NCCOCCOCCOCCN1,n,n,n,25µM,n,n
Cc1cc(/C=C/C(=O)O)c(C)n1-c1ccc(Cl)cc1,n,n,n,u,n,n
Cc1ccccc1NC(=S)c1ccc2ccccc2n1,x,x,28.2µM,11.2µM,n,x
SMILES,Tau fluor cs,Tau FP inhib,Sfp PPTase inh,G9a block,FBPA coupling cs,Tau ThT inhib
COc1ccccc1N1C(=O)CC(Sc2n[nH]c(-c3cccc(C)c3)n2)C1=O (centres undefined),n,n,5.6µM,1µM,n,u
O=[N+]([O-])c1ccc(/C=C2\CCC(C3=CCCC3)=C2N2CCOCC2)cc1,u,u,u,u,n,15.8µM
Cc1cccc(NC(=S)NNC(=O)c2nn(C)cc2Cl)c1,n,n,n,35µM,n,n
CCN(CC)C(=O)c1ccc(S(=O)(=O)NCc2cccnc2)cc1,n,n,n,79µM,n,n
CCC(=O)N1CCc2cc(Br)cc(S(=O)(=O)CCC(=O)N(CC)Cc3ccccc3)c21,n,n,x,n,x,n
C#CCOCCOCCOCCNc1nc(N2CCN(C(=O)[C@H](CCCCN)n3cc(CCCC)nn3)CC2)nc(N2CCN(C(=O)[C@H](CCCCN)n3cc(CCCC)nn3)CC2)n1,n,n,n,40µM,n,n
Cc1ccc(/C(O)=C/C(=O)C(=O)NNC(=O)C(O)(c2ccccc2)c2ccccc2)cc1,n,n,n,n,n,n
O=c1[nH]cccc1-c1nc2cc(Cl)ccc2n1Cc1ccccc1,x,x,n,71µM,n,x
COc1ccc(NC(=O)N2CC[C@@]3(CCCN(C(=O)c4ccc(OC)cc4)C3)C2)cc1,x,x,n,n[12.7 µM],n,x
O=C(Nc1ccc(Cc2ccncc2)cc1)c1cccc([N+](=O)[O-])c1,n,n,u,u,n,n
NC(N)=NC(N)=Nc1cccc2ccccc12,x,x,n,n,n,x
Cc1ccccc1OCCn1c(=S)[nH]c2ccccc21,x,x,n,40µM,n,x
CSc1nc(=S)c2[nH]c(=S)[nH]c2[nH]1,n,n,2.5µM,0.63µM,n,u
Cc1ccc(-n2c(Cc3cccc4ccccc34)n[nH]c2=S)c(C)c1,n,n,n,u,n,n
Nc1ccc(Nc2nc3ccccc3[nH]2)cc1,x,x,n,x,n,x
COc1ccc(NC2=C(Cl)C(=O)N(c3ccccc3)C2=O)c(OC)c1,u,n,n,u,n,u
O=C(NC(=S)Nc1cccc2cc(O)ccc12)c1ccco1,x,x,n,16µM,n,x
COc1cccc(C2C3=C(CCCC3=O)NC3=C2C(=O)c2ccccc23)c1 (centres undefined),n,n,n,u,n,n
Cc1cc(C)cc(NC(=O)C2CCCN2S(=O)(=O)c2ccc3nc(-c4ccccc4)[nH]c3c2)c1 (centres undefined),14.1µM[quencher],u,x,u,x,n
